An excerpt weighted towards active compounds, which were near 0.86% of everything screened.
FEN1 inh = blocks human flap endonuclease 1; Potency, µM (top dose mostly 114 µM), inactives show at the highest dose activity change, negative = inhibition, actives largely listed as inhibitors; actives 0.35% (n = 390,000); Recombinant FEN1 flap cleavage, fluorescence, 15 min; also: nearly all actives have a fitted effect of over 65% in size
Target sequence (P39748 whole entry, looked up): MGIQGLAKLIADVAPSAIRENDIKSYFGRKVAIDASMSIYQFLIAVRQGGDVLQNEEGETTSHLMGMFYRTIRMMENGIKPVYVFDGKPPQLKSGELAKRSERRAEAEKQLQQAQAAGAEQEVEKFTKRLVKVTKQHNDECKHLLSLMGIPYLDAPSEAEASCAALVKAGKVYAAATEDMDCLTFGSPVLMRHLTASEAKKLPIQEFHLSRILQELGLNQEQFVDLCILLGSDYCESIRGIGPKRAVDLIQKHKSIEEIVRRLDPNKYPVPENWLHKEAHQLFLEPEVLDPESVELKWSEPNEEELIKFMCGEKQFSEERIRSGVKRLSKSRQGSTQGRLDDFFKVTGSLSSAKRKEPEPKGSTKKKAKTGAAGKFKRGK
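Recombinant FEN1 (10 nM) was preincubated with pin-transferred compounds for 15 min at room temperature, then flap DNA substrate (50 nM final) was added. Plates were read at 0 and 15 min, and normalized concentration–response data were fitted to a four-parameter Hill equation.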
BLM inh-1 = Bloom syndrome helicase (human) inhibition. actives 0.2% (n = 350,000). Potency, µM (series often up to 56.1 µM), without a hit: at the highest dose activity change, negative = inhibition, most hits filed as inhibitors. recombinant BLM DNA unwinding, fluorescence dequenching. AID 2528. P54132;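 also: plate controls were vehicle for no effect and no enzyme for full effect; nearly all actives have a fitted effect of over 35% in size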
Tb PGK inh = inhibitors of T. brucei phosphoglycerate kinase | P07378 | PGK/GAPDH coupled, Kinase-Glo luminescence, 60 min | Potency, µM (titrated, usually from 57.5 µM), for the others: top-dose activity change, negative = inhibition, usual class: inhibitors | actives 0.043% (n = 380,000) | AID 602233; also: nearly all actives have a fitted effect of over 60% in size
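Luminescent ATP detection (Kinase-Glo Plus) follows a 60-minute room-temperature incubation, with wells lacking PGK as controls. Buffer: 100 mM TEA (pH 7.6), 5 mM MgCl2, 0.01% Tween-20. Coupling enzyme GAPDH (100 nM final) supplies unstable 1,3-BPG in-well.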
APE1 inh-1 = APE1 (human) endonuclease inhibition | AID 2517 | Potency, µM (top dose mostly 65.8 µM), for the others: at the highest dose activity change, negative = inhibition, actives largely listed as inhibitors | P27695 | recombinant APE1, TAMRA/BHQ-2 abasic DNA cleavage fluorescence | actives 0.35% (n = 350,000);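 also: plate controls were vehicle for no effect and reference inhibitor for full effect; nearly all actives have a fitted effect of over 55% in size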
Target sequence (P27695 whole entry, looked up): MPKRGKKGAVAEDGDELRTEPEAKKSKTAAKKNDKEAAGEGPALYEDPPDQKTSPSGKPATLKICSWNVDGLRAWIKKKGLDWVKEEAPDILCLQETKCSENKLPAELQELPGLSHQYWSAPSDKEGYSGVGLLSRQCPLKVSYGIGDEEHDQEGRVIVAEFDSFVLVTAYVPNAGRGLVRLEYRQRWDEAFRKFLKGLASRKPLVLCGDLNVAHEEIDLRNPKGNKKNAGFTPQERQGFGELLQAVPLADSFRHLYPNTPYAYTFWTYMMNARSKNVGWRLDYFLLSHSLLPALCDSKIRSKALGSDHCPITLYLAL
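Step 1: APE1 (0.75 nM) with compound, 15 min RT. Step 2: add 50 nM fluorophore/quencher THF duplex. Step 3: three fluorescence reads 60 s apart (525/598 nm); read 3 minus read 1 = reaction progress.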
RECQ1 inh-1 = RECQ1 (human) helicase inhibition; P46063; RECQ1 DNA unwinding, red fluorescence kinetic read; actives 0.54% (n = 240,000); Potency, µM (titrated, usually from 57.3 µM), inactives show at the highest dose activity, negative = inhibition, most hits filed as inhibitors;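 also: plate controls were vehicle for no effect and no enzyme for full effect; nearly all actives have a fitted effect of over 30% in size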
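RECQ1T1 50 nM; forked duplex (20 bp + 30-nt ss tails) 200 nM, ATP 2 mM final; pH 8.0, 2 mM MgCl2, 2.5 ug/ml poly(dI-dC); 15 min compound preincubation; discontinuous kinetic read over 2 h at RT.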
GLS inh = inhibitors of human glutaminase (GLS) | O94925 | GLS enzymatic activity, qHTS titration | Potency, µM (doses to about 45.5 µM), inactives show top-dose activity change, negative = inhibition, most hits filed as inhibitors | actives 0.21% (n = 410,000)
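Glutamate formation by hKGA was monitored fluorometrically using coupled glutamate oxidase, HRP and Amplex Red. Substrate was added as 1 mM L-glutamine solution; incubation was 30 min at RT after an initial read.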
DNA dye displace = counter-screen for APE1 inhibitors: DNA dye displacement; shares compounds with APE1 inh-1; DNA fluorescent dye displacement counterscreen, fluorescence; Potency, µM (titrated, usually from 28.5 µM), for inactives: at the highest dose activity change, negative = inhibition, actives largely listed as inhibitors; actives 7% (n = 480); AID 2564;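 also: loss of thiazole orange fluorescence as the dye is displaced from duplex DNA; 0% = ThO with dsDNA and no compound and -100% = ThO without dsDNA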
EndoIV counter = counter-screen for APE1 inhibitors: inhibitors of E. coli endonuclease IV; shares compounds with APE1 inh-1; E. coli Endo IV, fluorogenic AP-site DNA cleavage; Potency, µM (highest dose often 27.1 µM), inactives show top-dose activity change, negative = inhibition, actives largely listed as inhibitors; actives 4% (n = 560);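 also: plate controls were uninhibited enzyme wells for no effect and no enzyme buffer wells for full effect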
APE1 inh-2 = confirmation of inhibitors of human APE1 endonuclease | actives 44% (n = 750) | AID 2572 | purified APE1, fluorogenic abasic-site DNA cleavage | Potency, µM (series often up to 57.1 µM), for inactives: top-dose activity change, negative = inhibition, actives largely listed as inhibitors | shares compounds with APE1 inh-1; also: nearly all actives have a fitted effect of over 30% in size
APE1 FP = compounds that displace a DNA probe from human APE1. shares compounds with APE1 inh-1. APE1 binding to TAMRA-labelled double-stranded DNA, fluorescence polarization displacement. Potency, µM (series often up to 28.5 µM), for the others: at the highest dose activity, negative = inhibition, actives largely listed as inhibitors. actives 7% (n = 480). AID 2573
BLM inh-2 = confirmation of inhibitors of human Bloom syndrome helicase BLM | shares compounds with BLM inh-1 | BLM DNA unwinding, fluorescence quenching, biochemical | Potency, µM, for inactives: max response, negative = inhibition, actives largely listed as inhibitors | actives 40% (n = 220);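 also: strand separation dequenches TAMRA so unwinding raises red fluorescence; series mostly up to about 69 µM; nearly all actives have a fitted effect of over 45% in size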
RECQ1 inh conf = confirmation of human RECQ1 helicase inhibitors; AID 2708; Potency, µM (titrated, usually from 229 µM), inactives show at the highest dose activity change, negative = inhibition, hits mostly inhibitors; shares compounds with RECQ1 inh-1; actives 28% (n = 610); RECQ1 helicase DNA unwinding, fluorescence; also: nearly all actives have a fitted effect of over 45% in size
RECQ1 ADP FP = displaces ADP in a fluorescence polarization counter-screen for RECQ1 hits; shares compounds with RECQ1 inh-1; ADP fluorescence polarization displacement counterscreen; Potency, µM (doses to about 228 µM), for inactives: at the highest dose activity change, negative = inhibition, hits mostly inhibitors; actives 27% (n = 530); also: nearly all actives have a fitted effect of over 45% in size
RECQ1 inh-2 = RECQ1 helicase inhibition confirmed, round 2. Potency, µM (top dose mostly 119 µM), inactives show at the top dose activity, negative = inhibition, most hits filed as inhibitors. recombinant RECQ1 DNA unwinding, red fluorescence. AID 504841. actives 15% (n = 1,100). shares compounds with RECQ1 inh-1; also: nearly all actives have a fitted effect of over 50% in size
* marks the source's active call; other numbers are inactive results; i = inactive; ? = inconclusive; / = no result given; [ ] = dose if it differs, or a comment. Calls follow the shape of the dose curve; as a rule, active = well fitted curve in the direction sought with a large enough effect; inconclusive = small, poorly fitted or top-dose-only effect, or another doubt; inactive = no such curve, though single readings can be large; an effect the other way counts as inactive or inconclusive. Unless noted, % is scaled to controls: 0 for no effect and ±100 for the full control effect; potency is read from the fitted curve at half-maximal effect.

SMILES	FEN1 inh	BLM inh-1	Tb PGK inh	APE1 inh-1	RECQ1 inh-1	GLS inh	DNA dye displace	EndoIV counter	APE1 inh-2	APE1 FP	RECQ1 inh conf	RECQ1 ADP FP	RECQ1 inh-2	others
COc1ccc(NC(=O)CCNS(=O)(=O)c2ccc3c(c2)CCC(=O)N3)cc1	-14%	-1%	/	2%	-4%	9%	/	/	/	/	14%	?	/
C/C=C\C1=C(CO)[C@H](O)[C@H]2O[C@H]2[C@H]1O	/	3%[12.4 µM]	/	17%[12.4 µM]	i[11.5 µM]	/	/	/	/	/	/	/	/
Cc1ccc(NC(=O)CN2C(=O)S/C(=C/c3ccc(O)c([N+](=O)[O-])c3)C2=O)cc1C	?	25µM*	?	?	?	10%	/	/	?	/	/	/	22µM*
Cc1cccc(C(=O)N=c2c(C#N)cc3c(=O)n4cccc(C)c4nc3n2Cc2ccco2)c1	-15%	-27%	-3%	?	?	5%	/	/	-33%	/	/	/	-20%
CCc1cccc2c(C(O)(c3c[nH]c4c(CC)cccc34)c3c[nH]c4c(CC)cccc34)c[nH]c12	2%	/	/	/	/	/	/	/	/	/	/	/	/
CC(C)c1cc(C(=O)Nc2sc3c(c2C#N)CCC3)no1	1%	-4%	4%	-5%	i	11%	/	/	/	/	/	/	/
NC(=O)c1ccc(-n2nnnc2SCC(=O)c2ccc(O)c(O)c2)cc1	-13%	-22%	?	4µM*	8.9µM*	-29%	-4%	128%	11µM*	-1%	/	/	?
COc1ccc(N2Cc3cccc(C(=O)NC(C)CCc4ccco4)c3C2=O)cc1 (stereo unspecified)	?	?	-20%	11µM*	7.9µM*	0%	-14%	3%	11µM*	-16%	35µM*	-11%[91.9 µM]	10µM*
O=c1/c(=C/c2ccco2)sc2nc(-c3ccccc3Br)nn12	10%	-21%	-9%	22µM*	16µM*	-3%	-1%	32%	?	-3%	-12%[114 µM]	-6%[91.9 µM]	?
O=C(CSc1nc(-c2ccccc2)nc2c1Cc1ccccc1O2)Nc1ccccc1	/	1%	/	?	-8%	/	/	/	/	/	/	/	/
CC(=O)[C@]1(O)Cc2c(O)c3c(c(O)c2[C@@H](O[C@H]2C[C@H](N)[C@H](O)[C@H](C)O2)C1)C(=O)c1ccccc1C3=O	/	-56%	i	20µM*	28µM*	21%	i	i	16µM*	2.8µM*	35µM*	0.56µM*	/	BLM inh-2=-72%
CCCCCCCC/C=C\CCCCCCCC(=O)OC[C@@H](O)[C@H]1OC[C@H](O)[C@H]1O	/	/	/	/	/	5%	/	/	/	/	/	/	/
O=C(/C=C/c1ccc(O)c(O)c1)OC1C(O)CC(OC(=O)/C=C/c2ccc(O)c(O)c2)(C(=O)O)CC1O (stereo unspecified)	-2%	6%	-14%	?	-2%	?	-7%	104%	-11%[24.4 µM]	?	6%	-3%	/
O=C(O)c1ccc(-c2ccc(/C=C3\NC(=O)N(Cc4ccc(Cl)cc4)C3=O)o2)cc1	-2%	-1%	-2%	-31%	10%	-10%	/	/	?	/	/	/	/
COC(=O)c1cc(=O)c(O)c2c(O)c(O)ccc2c1	/	?	/	1.3µM*	8.9µM*	/	/	-17%[57.1 µM]	7.1µM*	/	/	/	/	BLM inh-2=?
CC1(C)CC(=O)C2=C(C1)NC(Nc1nc3ccccc3o1)=NC2c1cccc(F)c1 (stereo unspecified)	8%	/	/	/	/	/	/	/	/	/	/	/	/
Nc1cc2nc[nH]c2cc1N	-13%	?	-7%	-7%	1.8µM*	-14%	/	/	?	/	8%[114 µM]	?	/
Oc1ccc(-c2cn3c(n2)SCC3)cc1O	?	16µM*	?	1.6µM*	2.5µM*	?	3%	95%	13µM*	-5%	/	/	7.1µM*	BLM inh-2=?
O=C1C=CC2=C3c4cc(O)c(O)cc4CC3(O)COC2=C1O (stereo unspecified)	3.5µM*	16µM*	2.8µM*	0.11µM*	1.3µM*	?	?	70%[57.1 µM]	1.4µM*	18µM*	11µM*	3.2µM*	/
COC(=O)CCCC1=CC2=CC(=O)C(C)(OC(=O)c3cccs3)C(=O)C2=CN1Cc1ccco1 (stereo unspecified)	-1%	-10%[12.4 µM]	7%	?	?	-10%	2%	-2%	-11%[24.4 µM]	?	/	/	9%
CCOc1cccc(=O)c2c(C)n(C)c(C)c12	?	-23%	-3%	?	?	-9%	/	/	/	/	/	/	-3%
Cc1ccc(N=C2NC(=O)/C(=C/C=C/c3ccco3)S2)cc1	50µM*	16µM*	-14%	18µM*	18µM*	-10%	13µM*	?	?	-1%	?	/	?
CCC1(CC)NC(=O)N(CC(=O)Nc2sc3c(c2C(N)=O)CCC3)C1=O	-28%	-19%	-10%	18µM*	22µM*	2%	-12%	?	?	?	45µM*	?	?
C=CCOc1ccccc1C1C2=C(CC(C)(C)CC2=O)Nc2c1c(=O)n(C)c(=O)n2C (stereo unspecified)	4%	0%	-9%	-2%	-4%	35%	/	/	/	/	/	/	/
Cc1nnc(NC(=O)CCSCCC(=O)Nc2nnc(C)s2)s1	-23%	-27%	-23%	?	?	?	/	/	40µM*	/	/	/	16µM*
